Reference: PubChem BioAssay (NCI)
About 79,000 compounds went through this panel and 15% of them were active in at least one assay; those are over-represented in the sample as a whole. No stated cut-off is given here; in the data, active means growth inhibition above about 70%; inactive means the rest.

Key:
[1] = NCI Yeast Anticancer Drug Screen. Data for the rad50 strain (AID 155);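 further: 0% = growth of vehicle-only cultures of the same strain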; details: S. cerevisiae rad50 strain growth inhibition; at 50.0 µM; active compounds read high
Outline: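 Genetically altered yeast (DNA repair pathway); compound treatment; growth inhibition vs vehicle ctrl.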

[2] = NCI Yeast Anticancer Drug Screen. Data for the mec2-1 strain (AID 157); details: S. cerevisiae mec2-1 strain, at 50.0 µM, active compounds read high
Outline: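 Readout is yeast growth inhibition, normalised to vehicle-treated controls, in the mec2-1 strain exposed to compound.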

[3] = NCI Yeast Anticancer Drug Screen. Data for the sgs1 mgt1 strain (AID 161);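 further: 0% = growth of cultures given vehicle only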; details: S. cerevisiae sgs1 mgt1 strain, at 50.0 µM, active compounds read high
Outline: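 This yeast growth screen uses a strain with defined DNA-repair lesions; compound-treated growth is compared with vehicle-treated growth.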

[4] = NCI Yeast Anticancer Drug Screen. Data for the cln2 rad14 strain (AID 165);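 further: 0% = growth equal to vehicle treated cultures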; details: S. cerevisiae cln2 rad14 strain, at 50.0 µM, active compounds read high
Outline: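 Relative to vehicle controls, growth inhibition of compound-treated cln2 rad14 yeast was recorded.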

[5] = NCI Yeast Anticancer Drug Screen. Data for the bub3 strain (AID 167); details: S. cerevisiae bub3 mutant strain, at 50.0 µM, active compounds read high
Outline: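 Yeast carrying a defined mutation is treated with each compound, and growth is compared with that of vehicle-exposed cells to give inhibition.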

[6] = NCI Yeast Anticancer Drug Screen. Data for the mlh1 rad18 strain (AID 175); details: S. cerevisiae mlh1 rad18 strain growth inhibition; at 50.0 µM; active compounds read high
Outline: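 Test agents were incubated with a yeast strain of defined genotype (DNA damage repair defect). Inhibition of growth was derived by comparison with vehicle-exposed cultures.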

Measured: growth inhibition

c1csc(-c2nn3c(C45CC6CC(CC(C6)C4)C5)nnc3s2)c1
inactive: [1] 10.9% | [2] -15.3% | [3] -20.1% | [4] -11.3% | [5] 2.3% | [6] -12.8%

CN(CCO)CCC1COc2ccccc2O1 (stereo not given)
inactive: [1] 2.1% | [2] -29.6% | [3] 0.25% | [4] 12.1% | [5] -1.05% | [6] 1.25%

COC(=O)C1(CC(=O)c2cc(Cl)ccc2Cl)NC(=S)NC(=O)C1C#N (stereo not given)
inactive: [1] 19.9% | [2] -9.1% | [3] -8.15% | [4] 30.5% | [5] -6.75% | [6] 2.1%

COc1ccc(NC(=O)CC(=O)N2N=C(N(CCC#N)c3ccccc3Cl)CC2c2ccccc2)cc1 (stereo not given)
inactive: [1] -13.4% | [2] -23.6% | [3] -1% | [4] 10.7% | [5] -4.55% | [6] -28.9%

C/C(N=NC(=S)N(C)C)=C1\C=CC=CN1O
inactive: [1] -0.25% | [2] 11.8% | [3] 8.1% | [4] 55.6% | [5] 23.1% | [6] 38.9%

CCC(=O)[C@@]1(OC(C)=O)CC[C@H]2[C@@H]3CCC4=CC(=O)CC[C@]4(C)[C@H]3CC[C@@]21C
inactive: [1] 28.1% | [2] 17.5% | [3] 30.9% | [4] 36.7% | [5] 26.9% | [6] 16%

O=C1OC2C(O)C(N(O)c3ccccc3)OC2[C@@H]1O (stereo not given in full)
inactive: [1] 1.85% | [2] 17.5% | [3] 21.9% | [4] 9.2% | [5] 21.8% | [6] 15.1%

N#CC(C#N)=C1c2ccccc2Sc2ccccc21
inactive: [1] -18.6% | [2] -0.35% | [3] -2.05% | [4] -21.3% | [5] -11.5% | [6] -22.2%

O=C(N/N=C/c1ccccc1F)c1ccncc1
inactive: [1] 1.1% | [2] 5% | [3] -0.95% | [4] -24.4% | [5] -7.65% | [6] 23.9%

CCN(Cc1cccc(S(=O)(=O)O)c1)c1ccc(C(=C2C=CC(=[N+](C)C)C=C2)c2ccc(N(C)C)cc2)c(S(=O)(=O)O)c1
inactive: [1] 8.35% | [2] 54.8% | [3] 28.1% | [4] -8.55% | [5] 11.9% | [6] 26.4%

Cn1c(=O)[nH]c(=O)c2[nH]c(=O)c(=O)n(C)c21
inactive: [1] -3.15% | [2] 23.3% | [3] 1.55% | [4] -1.9% | [5] -9.5% | [6] -13.1%

CC/C(=N/NC(N)=O)C1C=COC=C1
inactive: [1] -5.75% | [2] 2% | [3] -0.1% | [4] -6.8% | [5] -11.8% | [6] 1.2%

O=C(OCC(OC(=O)c1ccccc1)C1CC(C(O)C2CCCCC2)C(=O)O1)c1ccccc1 (stereo not given)
inactive: [1] 5.25% | [2] 22.1% | [3] 45.9% | [4] 10.2% | [5] 22.2% | [6] 30.6%

Cc1nc(Cl)c(C)c(Cl)n1
inactive: [1] 13.4% | [2] -28.6% | [3] 1.4% | [4] 5.2% | [5] -5% | [6] 15.9%

CCCCN(c1ccccn1)S(=O)(=O)c1ccccc1
inactive: [1] -2.3% | [2] 19.8% | [3] 19.3% | [4] 7.6% | [5] -3.55% | [6] 5.75%

NCC1OC(OC2C(CO)OC(OC3C(O)C(N)CC(N)C3OC3OC(CO)C(O)C(O)C3N)C2O)C(N)C(O)C1O (stereo not given)
inactive: [1] 33.8% | [2] -18.1% | [3] 1.85% | [4] 1.4% | [5] 27.6% | [6] 33.7%

CC(=O)CCc1ccccc1
inactive: [1] 5.6% | [2] -7.8% | [3] -0.9% | [4] -23% | [5] -1.75% | [6] 1.9%

Cc1c(N=Nc2cccc(Cl)c2Cl)c(-c2ccccc2)nn1C(=S)S
inactive: [1] 53.8% | [2] 42.6% | [3] 55.9% | [4] 35.6% | [5] 24.6% | [6] 28.2%

OCCN(CCO)c1cc(/C=C/c2cccc3ccccc23)nc2ccccc12
inactive: [1] 56.9% | [2] 11.3% | [3] 39.6% | [4] 3.85% | [5] -6.5% | [6] 37.4%

CCCCSCC(NC(=O)/C=C/c1c(C)[nH]c(=O)[nH]c1=O)C(=O)OC (stereo not given)
inactive: [1] 16.1% | [2] 20.2% | [3] 31.2% | [4] 22.4% | [5] 7.7% | [6] 28.6%

Cc1ccc(/C(O)=C/c2nc3ccccc3oc2=O)cc1
inactive: [1] 20.2% | [2] 35.4% | [3] -7.5% | [4] -18.7% | [5] 25.9% | [6] 0.85%

O=C(O)C1CCCN1/N=C/c1cccc([N+](=O)[O-])c1 (stereo not given)
inactive: [1] -11.1% | [2] -1.3% | [3] 9.1% | [4] -5.4% | [5] 24.6% | [6] -11.3%

COc1cc2c(cc1OC)C1(CCCl)C3CC4C(=CCOC5CC(=O)N2C1C54)CN3C(=O)Cc1ccccc1 (stereo not given)
inactive: [1] 40.2% | [2] 4.95% | [3] 16.4% | [4] 11.2% | [5] 5.9% | [6] 23.6%

CN1CCC2c3c([nH]c4ccccc34)C(C)(C)OC2C1 (stereo not given)
inactive: [1] -11.9% | [2] -35.9% | [3] -33.6% | [4] 9.2% | [5] -24.6% | [6] 6.65%

c1ccc(-c2cn3c(nc4ccccc43)c(-c3ccccc3)n2)cc1
inactive: [1] -44.6% | [2] -7.15% | [3] -29.1% | [4] -1.15% | [5] -4.3% | [6] -41.9%

CC(=O)N=C1N(/C=C2\C(=O)Oc3ccccc3C2=O)C(=O)/C(=C/c2ccccc2Cl)N1C
inactive: [1] -13.2% | [2] -21.9% | [3] -25.7% | [4] 10.2% | [5] -16.9% | [6] -8.35%

O=C1OC(=O)C2(Cl)C3C=CC(C3)C12 (stereo not given)
inactive: [1] 9.3% | [2] -8.15% | [3] -15.6% | [4] -72.6% | [5] -16.3% | [6] 4.8%

CCOc1ccccc1N
inactive: [1] 8.75% | [2] 16.2% | [3] -34% | [4] 9.5% | [5] -32% | [6] -20.1%

COc1ccc(C(=O)CCN(C)C)cc1
inactive: [1] 15.6% | [2] -5.85% | [3] -7.65% | [4] -11.3% | [5] -7.5% | [6] -4.6%

CCCC1(C)OCC(CCl)O1 (stereo not given)
inactive: [1] -41.6% | [2] -28.4% | [3] -14.6% | [4] -13.2% | [5] -18.3% | [6] 0.15%

CN(C)CCCNC=O
inactive: [1] -30.2% | [2] -10.9% | [3] -26.2% | [4] -11.2% | [5] -0.45% | [6] 23.6%

O=c1[nH]cnc2nc(N3CCN(c4ccccc4)CC3)sc12
inactive: [1] 18.8% | [2] 11.4% | [3] 19.8% | [4] -40.7% | [5] 4.9% | [6] 23.4%

C=C1CC(C2CCC(C)(C)C2)OC1=O (stereo not given)
inactive: [1] 13.7% | [2] 8% | [3] 9.15% | [4] 17.3% | [5] 2.15% | [6] -0.8%

NC(CSS(=O)(=O)CC(N)C(=O)O)C(=O)O (stereo not given)
inactive: [1] -5.85% | [2] 3.45% | [3] 6.15% | [4] -20.7% | [5] 6.4% | [6] -7.05%

CCCNC(C#N)c1ccc(C(C#N)NCCC)cc1 (stereo not given)
inactive: [1] -4.6% | [2] -10.4% | [3] -12.6% | [4] -5.9% | [5] -23.8% | [6] -7.8%

CC(=O)Nc1ccc(S(=O)(=O)/C(=C/c2ccc(-c3ccc(Br)cc3)o2)c2ccc([N+](=O)[O-])o2)cc1
inactive: [1] 30% | [2] -7.45% | [3] -12.2% | [4] 13.7% | [5] 1.1% | [6] -8.05%

Cc1ccc(/C=N/NS(=O)(=O)c2ccc(/C=C3\NC(=O)NC3=O)cc2)cc1
inactive: [1] -16.8% | [2] -6.1% | [3] -31.4% | [4] -6.55% | [5] -41.2% | [6] 1.75%

CCC(CC)c1nc2c([nH]1)c(=O)n(C)c(=O)n2C
inactive: [1] -34% | [2] 8.1% | [3] 5.3% | [4] -32.5% | [5] -7.2% | [6] -10.3%

CCCC[n+]1cccc(C(N)=O)c1
inactive: [1] -3.55% | [2] -19.9% | [3] 3.35% | [4] 0.4% | [5] 12.8% | [6] -2.15%

C=CC(C)(C)c1c(OC(C)=O)cc2oc3c(OC(C)=O)c(OC(C)=O)cc(CC=C(C)C)c3c(=O)c2c1O
inactive: [1] 34% | [2] 12.3% | [3] 11.2% | [4] 7.35% | [5] -5.85% | [6] -0.55%

Cc1cc(C)c(SSc2c(C)cc(C)cc2C)c(C)c1
inactive: [1] -7.8% | [2] -8.65% | [3] -3.9% | [4] -15.6% | [6] -1.6%
